Data from PubChem BioAssay (EPA / NIEHS).
Records with an inconclusive call do not appear. The source made the active and inactive calls. How the source made its calls, unless noted: active means hit-call score of the fitted dose curve at least 0.9, where 1 is the maximum; inconclusive means response in the unintended direction; inactive means score below 0.9.

Experiments:
[1] = TOX21_p53_BLA_p2_viability: Viability Assessment in the Tox21 HCT-116 p53 Agonism Beta-lactamase Assay, Phase 2 (AID 2283591);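 further: actives lower the ATP signal meaning cytotoxicity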
How it was run: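 HCT-116 p53-bla cells (4000/well) rested 5 h at 37C, then received compounds in DMSO (217-fold dilution) for 16 h at 37C, 5% CO2. After the CCF4 read, CellTiter-Glo was added; ATP luminescence was read after 30 min at room temperature.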

[2] = biological target: Cellular tumor antigen p53 (Homo sapiens) (UniProt P04637); test: TOX21_p53_BLA_p2_ratio: Tox21 HCT-116 p53 Agonism Beta-lactamase Assay, Ratio, Phase 2 (AID 2283592)
Chain of Cellular tumor antigen p53 (Homo sapiens) (P04637 whole entry, looked up): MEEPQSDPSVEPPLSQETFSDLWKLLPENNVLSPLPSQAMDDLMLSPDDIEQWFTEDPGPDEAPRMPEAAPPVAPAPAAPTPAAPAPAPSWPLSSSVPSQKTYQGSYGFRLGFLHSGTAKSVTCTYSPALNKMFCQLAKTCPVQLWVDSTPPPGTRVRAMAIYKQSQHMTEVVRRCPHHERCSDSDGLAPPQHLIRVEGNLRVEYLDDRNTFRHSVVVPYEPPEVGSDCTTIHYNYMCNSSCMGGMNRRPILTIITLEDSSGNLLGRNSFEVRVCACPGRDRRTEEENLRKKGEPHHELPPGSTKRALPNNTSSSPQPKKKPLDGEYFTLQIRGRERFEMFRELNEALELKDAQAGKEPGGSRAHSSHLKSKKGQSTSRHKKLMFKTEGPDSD
How it was run: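 First, HCT116 reporter cells settle for 5 h at 37C. Next, DMSO compound solutions are pinned in (217-fold dilution) and left 16 h. Finally, CCF4-AM substrate is loaded 2 h at room temperature and the 460/530 nm ratio read.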

[3] = TOX21_p53_BLA_p3_viability: Viability Assessment in the Tox21 HCT-116 p53 Agonism Beta-lactamase Assay, Phase 3 (AID 2283593);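 further: cells exposed to compound for 16 h before reading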
How it was run: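 HCT-116 cells (4000/well) rested 5 h at 37C, then got DMSO compounds by pin tool (217-fold dilution) for 16 h at 37C, 5% CO2. After the bla read, CellTiter-Glo was added and luminescence read at 30 min, room temperature.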

[4] = biological target: Cellular tumor antigen p53 (Homo sapiens) (UniProt P04637); test: TOX21_p53_BLA_p3_ratio: Tox21 HCT-116 p53 Agonism Beta-lactamase Assay, Ratio, Phase 3 (AID 2283596)
How it was run: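 Cells were seeded at 4000/well, rested 5 h at 37C, then dosed with DMSO compound solutions (217-fold dilution) for 16 h. CCF4-AM substrate was loaded for 2 h at room temperature, and the 460/530 nm emission ratio was fitted for gain of signal versus DMSO.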

[5] = biological target: Cellular tumor antigen p53 (Homo sapiens) (UniProt P04637); test: TOX21_p53_BLA_p5_ratio: Tox21 HCT-116 p53 Agonism Beta-lactamase Assay, Ratio, Phase 5 (AID 2283599)
How it was run: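 HCT-116 cells carrying a p53-inducible beta-lactamase reporter were seeded at 4000 cells/well and dosed after 5 h with compound in DMSO (217-fold dilution). After 16 h at 37C, CCF4-AM substrate was added for 2 h, and the 460/530 nm emission ratio was scored as gain-of-signal versus DMSO.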

[6] = biological target: Cellular tumor antigen p53 (Homo sapiens) (UniProt P04637); test: TOX21_p53_BLA_p4_ratio: Tox21 HCT-116 p53 Agonism Beta-lactamase Assay, Ratio, Phase 4 (AID 2283601)
How it was run: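 HCT116 cells carrying an inducible beta-lactamase reporter were plated at 4000 cells/well, rested 5 h, then exposed to compounds in DMSO (217-fold dilution) for 16 h at 37C. CCF4-AM substrate was loaded 2 h at room temperature; 460/530 nm emission ratio scored gain-of-signal versus DMSO.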

[7] = TOX21_p53_BLA_p5_viability: Viability Assessment in the Tox21 HCT-116 p53 Agonism Beta-lactamase Assay, Phase 5 (AID 2283600)
How it was run: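 Decreased CellTiter-Glo luminescence denotes lost viability. Exposure: 16 h at 37C, 5% CO2, with compounds from DMSO stocks diluted 217-fold in wells of 4000 cells.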

[8] = TOX21_TR_RXR_BLA_Agonist_Followup_viability: Viability Assessment in the Tox21 Thyroid Hormone Receptor beta Retinoid X Receptor alpha (RXRa) Agonism Beta-lactamase (BLA) Follow-Up Assay (AID 2283970)
How it was run: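 Viability counter-screen run alongside the RXRa bla follow-up: HEK293T reporter cells were treated for 16h at 37C in stripped-serum medium, then ATP was quantified by luciferase-coupled CellTiter-Glo. Decreased signal relative to DMSO marked cytotoxicity.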

[9] = tested on: Brachyury (BRA) Protein Expression, Deisenroth Lab, TBXT (gene 6862); test: CCTE_Deisenroth_DEVTOX-GLR_legacy_Bra: (Legacy) CCTE's DevTox GLR-Endo Assay Evaluation of Brachyury (BRA) Protein Expression, Deisenroth Lab (AID 2284329; active means hit-call score of the fitted dose curve at least 0.9, where 1 is the maximum; inactive means score below 0.9)
How it was run: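 High-content imaging of fixed RUES2-GLR cells after a 48-hour differentiation with two compound exposures yields percent cells whose Bra signal exceeds pluripotent control median by 5x BMAD; values are baseline-corrected to DMSO.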

[10] = tested on: SRY-box transcription factor 2 (SOX2) Protein Expression, Deisenroth Lab, SOX2 (gene 6657); test: CCTE_Deisenroth_DEVTOX-GLR_legacy_Sox2: (Legacy) CCTE's DevTox GLR-Endo Assay Evaluation of SRY-box transcription factor 2 (SOX2) Protein Expression, Deisenroth Lab (AID 2284346; active means hit-call score of the fitted dose curve at least 0.9, where 1 is the maximum; inactive means score below 0.9)
How it was run: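 Two exposures, 24 h apart, during 48 h defined-media differentiation of seeded RUES2-GLR cells; nuclei-stained cells imaged. Sox2 positivity called at 5x BMAD above endoderm control median, DMSO median subtracted.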

[11] = tested on: SRY-box transcription factor 2 (SOX2) Protein Expression, Deisenroth Lab, SOX2 (gene 6657); test: CCTE_Deisenroth_DEVTOX-GLR_Endo_SOX2: CCTE's DevTox GLR-Endo Assay Evaluation of SRY-box transcription factor 2 (SOX2) Protein Expression, Deisenroth Lab (AID 2284412)
How it was run: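 Endpoint is percent SOX2-positive cells (SOX2+ count/total cells) minus 0.2% DMSO control, from high-content imaging of fixed, nuclear-stained RUES2-GLR cells. Dosing twice at 24 h intervals over 48 h differentiation, 1 nM–200 uM in 10 points.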

[12] = tested on: SRY-box transcription factor 17 (SOX17) Protein Expression, Deisenroth Lab, SOX17 (gene 64321); test: CCTE_Deisenroth_DEVTOX-GLR_Endo_SOX17: CCTE's DevTox GLR-Endo Assay Evaluation of SRY-box transcription factor 17 (SOX17) Protein Expression, Deisenroth Lab (AID 2284413; active means hit-call score of the fitted dose curve at least 0.9, where 1 is the maximum; inactive means score below 0.9)
How it was run: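 Fluorescent microscopy of a SOX17 reporter in RUES2-GLR pluripotent cells scored endoderm differentiation after 48 h and two 24-h-spaced exposures. Values are percent change in SOX17+ population against 0.2% DMSO, n=4 experimental replicates.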

[13] = tested on: Brachyury (BRA) Protein Expression, TBXT (gene 6862); test: CCTE_Deisenroth_DEVTOX-GLR_Endo_BRA: CCTE's DevTox GLR-Endo Assay Evaluation of Brachyury (BRA) Protein Expression, Deisenroth Lab (AID 2284417; active means hit-call score of the fitted dose curve at least 0.9, where 1 is the maximum; inactive means score below 0.9)
How it was run: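 Endpoint is the fraction of BRA reporter-positive cells over total nuclei, corrected by subtracting the 0.2% DMSO value. Chemicals (1 nM - 200 uM, 10 points) were dosed twice during 48 h differentiation of RUES2-GLR cells, read by imaging.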

[14] = tested on: SRY-box transcription factor 17 (SOX17) Protein Expression, Deisenroth Lab, SOX17 (gene 64321); test: CCTE_Deisenroth_DEVTOX-GLR_Pluri_SOX17: CCTE's DevTox GLR-Pluri Assay Evaluation of SRY-box transcription factor 17 (SOX17) Protein Expression, Deisenroth Lab (AID 2284427)
How it was run: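 RUES2-GLR pluripotent cells were induced toward endoderm over 48 h and received two compound doses 24 h apart, in a 10-point series from 1 nM to 200 uM. The percentage of SOX17+ cells among total cells was measured by high-content imaging and reported minus the 0.2% DMSO control.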

[15] = tested on: SRY-box transcription factor 2 (SOX2) Protein Expression, Deisenroth Lab, SOX2 (gene 6657); test: CCTE_Deisenroth_DEVTOX-GLR_Pluri_SOX2: CCTE's DevTox GLR-Pluri Assay Evaluation of SRY-box transcription factor 2 (SOX2) Protein Expression, Deisenroth Lab (AID 2284428; active means hit-call score of the fitted dose curve at least 0.9, where 1 is the maximum; inactive means score below 0.9)
How it was run: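 RUES2-GLR human pluripotent cells, two exposures 24 h apart over 48 h differentiation; 10-point series 1 nM - 200 uM. High-content imaging gives SOX2+ cells divided by cell count, reported as percent change versus 0.2% DMSO.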

[16] = CCTE_Deisenroth_DEVTOX-GLR_Pluri_CellCount: Viability Assessment in CCTE's DevTox GLR-Pluri Assay Evaluation of Total Cell Counts, Deisenroth Lab (AID 2284430; active means hit-call score of the fitted dose curve at least 0.9, where 1 is the maximum; inactive means score below 0.9)
How it was run: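 Cytotoxicity readout: fluorescent nuclei counts by high-content imaging, expressed as percent change relative to 0.2% DMSO. Human RUES2-GLR pluripotent line differentiated 48 h, dosed twice at 24-h intervals across 1 nM - 200 uM (10 points).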

[17] = ACEA_ER_AUC_viability: ACEA Biosciences xCELLigence Real-Time Cell Analysis on Estrogen Receptor Agonism for Viability (AID 2283782);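 further: hit means loss of impedance signal meaning reduced cell growth or viability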
How it was run: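 Continuous-exposure impedance cell analysis uses T-47D cells in charcoal-stripped serum, eight 1:4 dilutions topping at 100 uM final, biological duplicate. Area under the growth curve at 80 h is fitted against DMSO baseline.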

Measured: AC50

FC(F)(F)C(F)(F)C(F)(F)C(F)(F)C(F)(F)C(F)(F)C(F)(F)C(F)(F)Br
inactive: [1] | [2] | [3] | [4] | [5] | [6]

CN1C(=O)OC(C)(C)C1=O
inactive: [1] | [2] | [3] | [4] | [5] | [7] | [6]

Nc1nc2ccc(OC(F)(F)F)cc2s1
active: [2] 7.3 µM | [4] 7.29 µM | [5] 23.9 µM | [6] 11.3 µM
inactive: [1] | [3]

CC1=C(/C=C/C(C)=C/C=C/C(C)=C\C(=O)O)C(C)(C)CCC1
active: [3] 42.9 µM | [4] 87.3 µM | [9] 100 µM | [10] 41.3 µM | [11] 69.5 µM | [12] 0.119 µM | [13] 28 µM | [14] 20.2 µM | [15] 1.78 µM | [16] 19 µM
inactive: [1] | [2] | [5] | [7] | [6] | [8]

Nc1c(Br)cc(Br)cc1CNC1CCC(O)CC1 (centres undefined)
inactive: [1] | [2] | [3] | [4] | [5] | [6]

Nc1ccc(S(=O)(=O)Nc2ccccn2)cc1
inactive: [1] | [2] | [3] | [4] | [5] | [6]

CCC1(CO)COCOC1
inactive: [1] | [2] | [3] | [4] | [5] | [6]

CCOC(=O)Cn1cccc1-c1nc(-c2ccc(OC)cc2)c(-c2ccc(OC)cc2)s1
inactive: [1] | [2] | [3] | [5] | [7] | [6]
active: [4] 40.9 µM

COC(=O)N/N=C/c1c[n+]([O-])c2ccccc2[n+]1[O-]
inactive: [1] | [2] | [3] | [4] | [5] | [6]

CCCCCCCC/C=C/CCCOC(C)=O
inactive: [1] | [2] | [3] | [4] | [5] | [7] | [6] | [17]

Cc1cccc(Nc2ncccc2C(=O)O)c1C
inactive: [1] | [2] | [3] | [4] | [5] | [6]

C=C(C)c1ccccc1
inactive: [1] | [2] | [3] | [4] | [5] | [7] | [6]

O=C(c1ccc(O)cc1)c1ccc(Cl)cc1
inactive: [1] | [3] | [7]
active: [2] 70.5 µM | [4] 80 µM | [5] 74.9 µM | [6] 86.9 µM
